Results taken from PubChem BioAssay (EPA / NIEHS).
Records with an inconclusive call do not appear. Where a structure was tested more than once in an assay, its records may differ in their call. The source made the active and inactive calls. How the source made its calls, unless noted: active means hit-call score of the fitted dose curve at least 0.9, where 1 is the maximum; inactive means score below 0.9.

Tests used:
[1] = read-out: Monokine induced gamma interferon (MIG), CXCL9 (gene 4283); assay: BSK_3C_MIG: BioMAP Diversity Plus: 3C Assay for Monokine induced gamma interferon (MIG) Biomarker Activity (AID 2283021); conditions: primary human endothelial cells (HUVEC); actives raise or lower the signal;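 on AC50: MIG protein level measured by immunoassay in the treated endothelial cultures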
Method in brief: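 HUVEC, 3C system; 24 h chemical exposure; MIG by ELISA; bidirectional fit vs DMSO baseline.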

[2] = target: human Vitamin D Receptor (VDR), VDR (gene 7421) (UniProt P11473); assay: ATG_VDR_TRANS: Attagene TRANS-FACTORIAL HepG2 Assay for human Vitamin D Receptor (VDR) (AID 2283022; active means hit-call score of the fitted dose curve at least 0.9, where 1 is the maximum)
Method in brief: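 RT-PCR/capillary electrophoresis read-out of reporter mRNA induction in transiently transfected HepG2; 24 h dosing; chimeric NR-Gal4 (TRANS format); gain-of-signal fit against DMSO baseline.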

[3] = BSK_3C_SRB: Viability Assessment in the BioMAP Diversity Plus: 3C Assay (AID 2283023); conditions: primary human endothelial cells (HUVEC);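 further: cells read 24 h after compound dosing; fitted both ways against DMSO so a hit may be signal rise or drop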
Method in brief: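 HUVEC, 24 h post-dose; 10% TCA fix, 0.1% SRB stain, A560 nm. Bidirectional curve fit vs DMSO negative control.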

[4] = read-out: Matrix Metallopeptidase 1 (MMP1), MMP1 (gene 4312); assay: BSK_BE3C_MMP1: BioMAP Diversity Plus: BE3C Assay for Matrix Metallopeptidase 1 (MMP1) Biomarker Activity (AID 2283024); conditions: primary human bronchial epithelial cells; actives raise or lower the signal
Method in brief: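 ELISA read-out of MMP1 in human lung bronchial epithelial primary cultures, 24 h post-dose; bidirectional curve fit vs DMSO baseline, gain or loss of signal scored.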

[5] = BSK_3C_Vis: BioMAP Diversity Plus: 3C Assay for Morphology Visualization (AID 2283025); conditions: primary human endothelial cells (HUVEC);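 further: fitted both ways so gain or loss versus DMSO counts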;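 on AC50: light microscopy image of cell morphology used as background control; cells imaged 24 h after dosing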
Method in brief: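 HUVEC, 3C system; light microscopy of morphology at 24 h post-dose. Bidirectional fit vs DMSO baseline. Secondary readout, background-control function.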

[6] = read-out: Pselectin, SELP (gene 6403); assay: BSK_4H_Pselectin: BioMAP Diversity Plus: 4H Assay for Pselectin Biomarker Activity (AID 2283026); conditions: primary human endothelial cells (HUVEC); actives raise or lower the signal
Method in brief: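 HUVEC, 24 h chemical exposure; P-selectin read by ELISA. Bidirectional curve fit vs DMSO baseline; gain or loss of signal scored.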

[7] = BSK_4H_SRB: Viability Assessment in the BioMAP Diversity Plus: 4H Assay (AID 2283027); conditions: primary human endothelial cells (HUVEC);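 further: cells exposed to compound for 24 h before staining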;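 on AC50: curves fitted both ways versus DMSO so AC50 may be loss or gain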
Method in brief: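 Cytotoxicity readout: sulforhodamine B (0.1%) staining of total protein after 10% TCA fixation, measured at 560 nm in human umbilical vein endothelium at 24 h. DMSO set the baseline; fitting was bidirectional.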

[8] = BSK_BE3C_SRB: Viability Assessment in the BioMAP Diversity Plus: BE3C Assay (AID 2283028); conditions: primary human bronchial epithelial cells;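 on AC50: fitted both ways so AC50 may mark signal gain or loss versus DMSO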
Method in brief: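 Primary human bronchial epithelium; chemical dosing, 24 h; 10% TCA fix, 0.1% SRB stain, A560; bidirectional fit vs DMSO baseline.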

[9] = read-out: Thrombomodulin, THBD (gene 7056); assay: BSK_3C_Thrombomodulin: BioMAP Diversity Plus: 3C Assay for Thrombomodulin Biomarker Activity (AID 2283029); conditions: primary human endothelial cells (HUVEC); actives raise or lower the signal
Method in brief: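 HUVEC, 3C conditions; compound 24 h; thrombomodulin by ELISA; bidirectional curve fit vs DMSO baseline; parallel SRB total-protein staining for cytotoxicity.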

[10] = read-out: Urokinase-type plasminogen activator receptor (uPAR), PLAUR (gene 5329); assay: BSK_4H_uPAR: BioMAP Diversity Plus: 4H Assay for Urokinase-type plasminogen activator receptor (uPAR) Biomarker Activity (AID 2283030); conditions: primary human endothelial cells (HUVEC); actives raise or lower the signal
Method in brief: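 HUVEC, 24 h post-dose; uPAR by ELISA; bidirectional fit vs DMSO baseline.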

Measured: AC50

human Vitamin D Receptor (VDR), VDR (gene 7421), sequence (P11473 whole entry, looked up, the tested form may be a part): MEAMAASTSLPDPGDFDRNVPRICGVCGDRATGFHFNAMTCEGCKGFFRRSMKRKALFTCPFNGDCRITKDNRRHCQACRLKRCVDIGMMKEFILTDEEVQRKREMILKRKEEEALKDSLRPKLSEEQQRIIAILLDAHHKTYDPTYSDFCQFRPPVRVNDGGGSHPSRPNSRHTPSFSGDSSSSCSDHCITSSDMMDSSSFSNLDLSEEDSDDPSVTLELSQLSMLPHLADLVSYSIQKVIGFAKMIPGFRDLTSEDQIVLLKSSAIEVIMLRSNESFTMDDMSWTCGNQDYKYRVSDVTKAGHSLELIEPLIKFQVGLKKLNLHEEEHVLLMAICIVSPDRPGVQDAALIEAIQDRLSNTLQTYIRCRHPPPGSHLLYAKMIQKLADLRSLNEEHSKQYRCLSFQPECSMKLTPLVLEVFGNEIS

O=C=NC1CCC(CC2CCC(N=C=O)CC2)CC1 (configuration not stated)
active: [5] 37.5 µM
inactive: all other assays above

CC(C)c1ccc(C(C)C)cc1
active: [3] 30.5 µM | [5] 37.8 µM | [6] 31 µM | [7] 30.7 µM | [10] 30.9 µM
inactive: all other assays above

C=C[Si](OCC)(OCC)OCC
inactive: all assays above

CCCCC(CC)COC(=O)/C=C\C(=O)OCC(CC)CCCC (configuration not stated)
inactive: all assays above

CC1COc2ccccc2N1C(=O)C(Cl)Cl (configuration not stated)
active: [3] 7.57 µM | [5] 5.21 µM | [6] 4.69 µM | [7] 2.79 µM
not listed: [4]
inactive: all other assays above

BrC1CCC(Br)C(Br)CCC(Br)C(Br)CCC1Br (configuration not stated)
inactive: [1] | [8] | [9]
active: [3] 4.73 µM | [4] 1.16 µM | [5] 8.03 µM | [6] 2.57 µM | [7] 4.73 µM | [10] 4.6 µM

CCCCCCCCC=O
inactive: all assays above

O=C1OC2(c3cc(Br)c(O)c(Br)c3Oc3c2cc(Br)c(O)c3Br)c2c(Cl)c(Cl)c(Cl)c(Cl)c21
inactive: [2]
active: [1] 16.3 µM | [3] 3.57 µM | [4] 0.546 µM | [5] 8.63 µM | [6] 2.19 µM | [7] 3.51 µM | [8] 0.608 µM | [9] 13.2 µM | [10] 1.34 µM

Nc1cc([N+](=O)[O-])ccc1Cl
inactive: all assays above

COC(=O)c1ccc(C)cc1
not listed: [2]
inactive: all other assays above

CN(CCOc1ccc(CC2SC(=O)NC2=O)cc1)c1ccccn1 (configuration not stated)
active: [6] 1.12 µM | [10] 11.6 µM
not listed: [2]
inactive: all other assays above

O=C(O)c1cn(-c2ccc(F)cc2)c2cc(N3CCNCC3)c(F)cc2c1=O
not listed: [2]
inactive: all other assays above

O=P(c1ccccc1)(c1ccccc1)c1ccccc1
not listed: [2]
inactive: all other assays above

c1ccc2sc(SN(C3CCCCC3)C3CCCCC3)nc2c1
active: [3] 6.8 µM | [4] 6.54 µM | [5] 8.8 µM | [6] 5.21 µM
inactive: all other assays above

CC(=O)/C=C/C1=C(C)CCCC1(C)C
inactive: all assays above

O=C(O)c1cn(C2CC2)c2cc(N3CCNCC3)c(F)cc2c1=O
not listed: [2]
inactive: all other assays above

CC(C)(COC(=O)c1ccccc1)COC(=O)c1ccccc1
active: [3] 26.8 µM | [5] 38.9 µM | [6] 31.7 µM | [7] 23.2 µM
not listed: [2]
inactive: all other assays above

Cc1ccc2n[nH]nc2c1
not listed: [2]
inactive: all other assays above

CC1CCC(C(C)CS)CC1S (configuration not stated)
inactive: [2] | [9]
active: [1] 36.9 µM | [3] 20 µM | [4] 36.6 µM | [5] 37.1 µM | [6] 23.9 µM | [7] 30.9 µM | [8] 29.9 µM | [10] 36.4 µM

OC[C@H]1O[C@H](O[C@]2(CCl)O[C@H](CCl)[C@@H](O)[C@@H]2O)[C@H](O)[C@@H](O)[C@H]1Cl
not listed: [5]
inactive: all other assays above

O=C1CCCCCCCCCCCCCCO1
active: [3] 27.1 µM | [5] 14.4 µM | [6] 27.6 µM | [7] 27.4 µM | [8] 9.72 µM | [9] 20 µM | [10] 23.7 µM
inactive: [1] | [2] | [4]

N#Cc1ccc(CC(=NNC(=O)Nc2ccc(OC(F)(F)F)cc2)c2cccc(C(F)(F)F)c2)cc1
not listed: [2]
inactive: all other assays above

O=C(O)C[C@H](O)C[C@H](O)/C=C/c1c(C2CC2)nc2ccccc2c1-c1ccc(F)cc1
active: [3] 0.0713 µM | [5] 3.47 µM | [6] 0.152 µM | [7] 0.847 µM
inactive: all other assays above

C=C(C)C(=O)O[C@H]1C[C@@H]2CC[C@@]1(C)C2(C)C
inactive: [2] | [9]
active: [1] 34.7 µM | [3] 13.8 µM | [4] 20 µM | [5] 12.5 µM | [6] 11.3 µM | [7] 10.9 µM | [8] 34.7 µM | [10] 9.5 µM

CCCCC/C=C/C=C/C=O
active: [1] 36.5 µM | [3] 31.1 µM | [5] 37.4 µM | [6] 27.1 µM | [7] 30.5 µM | [8] 30.3 µM | [10] 35.6 µM
inactive: [4] | [9]

CC(=O)O[C@]1(C(C)=O)CC[C@H]2[C@@H]3C[C@H](C)C4=CC(=O)CC[C@]4(C)[C@H]3CC[C@@]21C
active: [4] 5.07 µM
not listed: [2]
inactive: all other assays above

CC(C)Oc1ccccc1O
not listed: [2]
inactive: all other assays above

CCCCC(CC)COCCC#N (configuration not stated)
inactive: all assays above

CC[Si](OC(C)=O)(OC(C)=O)OC(C)=O
not listed: [5]
inactive: all other assays above

CCCCCCCCCCCCCCCCCC(=O)OCC(CC)CCCC (configuration not stated)
inactive: all assays above

CCC(=O)OCc1ccccc1
not listed: [5]
inactive: all other assays above

CC(=O)Nc1ccccc1O
inactive: all assays above

Cc1ccc(Nc2ccc(O)c3c2C(=O)c2ccccc2C3=O)cc1
inactive: all assays above

CCn1c2ccccc2c2cc(N)ccc21
active: [5] 8.8 µM | [6] 1.23 µM | [10] 0.152 µM
not listed: [2]
inactive: all other assays above

O=[N+]([O-])c1cc(C(F)(F)F)ccc1Cl
not listed: [2]
inactive: all other assays above

Nc1cc([N+](=O)[O-])ccc1O
active: [4] 0.15 µM
inactive: [1] | [2] | [3] | [4] | [6] | [7] | [8] | [9] | [10]

O=C(O)c1ccc([N+](=O)[O-])cc1
not listed: [2]
inactive: all other assays above

CCCCCCCCCC=O
not listed: [2]
inactive: all other assays above

CNC[C@H](O)c1cccc(O)c1
inactive: all assays above

NC(N)=NC(=O)c1nc(Cl)c(N)nc1N
inactive: [2]

Cc1cc(C2(c3cc(C)c(O)cc3C)OS(=O)(=O)c3ccccc32)c(C)cc1O
not listed: [2] | [5]
inactive: all other assays above

C=CC(=O)NCOCC(C)C
inactive: [2]

CCCC(=O)C(C)=O
inactive: [2]

O=S(=O)(O)c1cccc2c(S(=O)(=O)O)cccc12
inactive: [2]

CC1(C)OC[C@@H]2O[C@@]3(C(=O)O)OC(C)(C)O[C@H]3[C@@H]2O1
inactive: [2]

C#C[C@]1(O)CC[C@H]2[C@@H]3CCC4=Cc5oncc5C[C@]4(C)[C@H]3CC[C@@]21C
inactive: [1] | [4] | [8] | [9]
active: [3] 3.97 µM | [5] 37.5 µM | [6] 35.2 µM | [7] 7.33 µM | [10] 3.97 µM

CCC(=O)OCCC(C)CCC=C(C)C (configuration not stated)
inactive: [2]

C[C@H]1C[C@H]2[C@@H]3CCC4=CC(=O)C=C[C@]4(C)[C@@]3(F)[C@@H](O)C[C@]2(C)[C@@]1(O)C(=O)COP(=O)(O)O
inactive: [2]

COc1cc(C=O)ccc1OC(=O)C(C)C
not listed: [2] | [5]
inactive: all other assays above
